Test results as given in PubChem BioAssay AID720690 (Broad Institute, 2013).
Entries with a potency or affinity are not part of this list. Active and inactive are the calls of the source.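 Rule for the calls: active = every repeat run showing a signal drop whose fitted half-maximal concentration is at most twice the top tested concentration; inconclusive = repeat runs disagree, or flat partial drop, or poor fit; inactive = the rest.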

assay: general mammalian cell viability loss – activator set, cherry-pick, cytotoxicity control for miR-122 modulator project, dose response (AID 720690); details: HEK293T viability, CellTiter-Glo luminescence, 48 h; series mostly up to 26 µM

SMILES	outcome
Cc1cccc(NC(=O)c2sc3nc(-c4ccc(F)cc4)cn3c2C)n1	inactive
CCNC(=O)Nc1ccc2c(c1)C(=O)N(C)[C@H]1CC[C@H](CC(=O)NCc3ccccc3F)O[C@H]1CO2	inactive
CCNC(=O)C[C@H]1CC[C@H]2[C@@H](COc3ccc(NS(C)(=O)=O)cc3C(=O)N2C)O1	inactive
CN1C(=O)c2cc(NC(=O)c3cccs3)ccc2OC[C@@H]2O[C@@H](CC(=O)NCCN3CCCCC3)CC[C@H]21	inactive
COC(=O)C[C@H]1CC[C@H]2[C@H](COc3ccc(NC(=O)NC(C)C)cc3C(=O)N2C)O1	inactive
COc1ccccc1C#Cc1ccc([C@H]2[C@@H](CO)N3CCCCN(CCC(F)(F)F)C[C@H]23)cc1	inactive
CNC(=O)C[C@H]1CC[C@H]2[C@H](COc3ccc(NC(=O)c4cccc(OC)c4)cc3C(=O)N2C)O1	inactive
COC(=O)C[C@H]1CC[C@@H]2[C@H](COc3ccc(NC(=O)c4cc(F)cc(F)c4)cc3C(=O)N2C)O1	inactive
CO[C@@H]1CN(C)C(=O)c2cc(NC(=O)NC(C)C)ccc2OC[C@H](C)N(Cc2cncnc2)C[C@H]1C	inactive
Cc1cc(C)n(C(=O)Cn2nc(C)c(Br)c2C)n1	inactive
COc1ccc(CN2CCOC2=O)cc1OC	inactive
O=C(Nc1ccccc1F)N1[C@H](CO)[C@@H]2c3ccccc3NC[C@@H]21	inactive
CNC(=O)C[C@H]1CC[C@@H]2[C@H](COc3ccc(NC(=O)c4ccc(OC)cc4)cc3C(=O)N2C)O1	inactive
COCC(=O)Nc1ccc2c(c1)C(=O)N(C)[C@@H]1CC[C@@H](CC(=O)NC3CCCC3)O[C@H]1CO2	inactive
CCC(=O)N1[C@H](CO)[C@H](c2ccccc2)[C@H]1CN(C(C)C)S(C)(=O)=O	inactive
C[C@@H]1CN([C@H](C)CO)C(=O)c2cc(-c3cncnc3)cnc2O[C@H]1CN(C)Cc1ccc(Oc2ccccc2)cc1	inactive
CN(C)CCCNC(=O)C[C@@H]1CC[C@H]2[C@H](COc3ccc(NC(=O)c4cccc(F)c4)cc3C(=O)N2C)O1	inactive
COCC(=O)N(C[C@@H]1[C@@H](c2ccccc2)[C@H](CO)N1C(=O)NC(C)C)C(C)C	inactive
CN1[C@@H](CO)[C@@H]2c3ccccc3N(C(=O)Nc3cc(F)ccc3F)C[C@@H]21	inactive
CNC(=O)C[C@@H]1CC[C@H]2[C@H](COc3ccc(NC(=O)c4cccc(OC)c4)cc3C(=O)N2C)O1	inactive

SMILES	outcome
Nc1ccc(Oc2ccc(Br)cc2)cc1	inactive
COCC(=O)Nc1ccc2c(c1)C(=O)N(C)[C@@H]1CC[C@@H](CC(=O)OC)O[C@@H]1CO2	inactive
CC(C)NC(=O)Nc1ccc2c(c1)C(=O)N(C)[C@@H]1CC[C@@H](CC(=O)NCC(F)(F)F)O[C@@H]1CO2	inactive
C[C@@H]1CN([C@@H](C)CO)S(=O)(=O)c2ccc(-c3ccc(C(=O)N(C)C)cc3)cc2O[C@@H]1CN(C)C(=O)C1CCC1	inactive
CO[C@@H]1CN(C)C(=O)c2ccc(NC(=O)Nc3ccc(C(F)(F)F)cc3)cc2OC[C@H](C)NC[C@H]1C	inactive
Cc1ccc(-c2ccc3c(c2)O[C@H](CN(C)C(=O)CC2CC2)[C@H](C)CN([C@@H](C)CO)S3(=O)=O)cc1	inactive
O=C(C1CCOCC1)N1C[C@H]2[C@@H](c3ccccc31)[C@@H](CO)N2Cc1ccccc1	inactive
CO[C@H]1CN(C)C(=O)c2ccc(NS(C)(=O)=O)cc2OC[C@H](C)N(C(=O)CN(C)C)C[C@H]1C	inactive
CCNC(=O)C[C@H]1CC[C@@H]2[C@H](COc3ccc(NC(=O)c4cccs4)cc3C(=O)N2C)O1	inactive
CC(=O)N1[C@H](CO)[C@@H](c2ccccc2)[C@H]1CN(C)C(=O)CN1CCOCC1	inactive
CNC(=O)C[C@H]1CC[C@H]2[C@@H](COc3ccc(NC(=O)c4cccc(OC)c4)cc3C(=O)N2C)O1	inactive
O=C(c1ccc(CNc2c(NC3CCCCC3)c(=O)c2=O)cc1)N1CCc2ccccc21	inactive
COc1ccc(C(=O)C2CCCN(Cc3cccn3-c3ccccn3)C2)c(OC)c1 (centres undefined)	inactive
C[C@@H]1CN([C@@H](C)CO)S(=O)(=O)c2ccc(/C=C/c3ccccc3)cc2O[C@@H]1CN(C)C(=O)c1cccnc1	inactive
CCCNC(=O)C[C@@H]1CC[C@@H]2[C@@H](COc3ccc(NC(=O)Nc4ccccc4F)cc3C(=O)N2C)O1	inactive
CCCNC(=O)C[C@H]1CC[C@@H]2[C@@H](COc3ccc(NC(=O)c4ccc(C(F)(F)F)cc4)cc3C(=O)N2C)O1	inactive
COc1ccc(-c2c(C)nn3c(N)c(-c4ccccc4)cnc23)cc1OC	inactive
CCCC(=O)Nc1ccc2c(c1)C(=O)N(C)[C@H]1CC[C@@H](CC(=O)NCCN3CCCCC3)O[C@H]1CO2	inactive
CC(=O)N(C)C[C@@H]1[C@@H](c2ccccc2)[C@H](CO)N1C(=O)C1CCC1	inactive
